Test results from PubChem BioAssay (EPA / NIEHS).
Results filed as inconclusive are left out. The source made the active and inactive calls. How the source made its calls: active means hit-call score of the fitted dose curve at least 0.9, where 1 is the maximum; inconclusive means response in the unintended direction; inactive means score below 0.9.

Legend:
[1] = ACEA_ER_AUC_viability: ACEA Biosciences xCELLigence Real-Time Cell Analysis on Estrogen Receptor Agonism for Viability (AID 2283782);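 further: continuous compound exposure with impedance area under curve over 80 h; hit means loss of impedance signal meaning reduced cell growth or viability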
Procedure, shortened: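 T47D cells preconditioned in phenol red-free RPMI with charcoal-stripped FBS, then dosed with 8-point 1:4 series from 100 uM (up to 0.5% DMSO). Impedance monitored up to ~80 h; area-under-curve loss versus DMSO taken as viability.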

[2] = STM_H9_NormalizedViability: Cytotoxicity Assessment at 120 hours in the Stemina devTOX quickPredict H9 human embryonic stem cell (hESC)-based Assay (AID 2283784)
Procedure, shortened: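 Chemicals are tested blinded on H9 human embryonic stem cells in the pluripotent state, with medium exchanged daily. After background correction, fluorescence from CellTiter-Fluor is scaled against 0.1% DMSO wells, and decreases are scored.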

AR (gene 367) [3] = biological target: AR (gene 367) (UniProt P10275); experiment: ACEA_AR_agonist_80hr: ACEA Biosciences xCELLigence Real-Time Cell Analysis on Androgen Receptor Agonism for Proliferation (AID 2283783);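 further: hits increase impedance growth signal above DMSO baseline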
Sequence of AR (gene 367) (P10275 whole entry, looked up): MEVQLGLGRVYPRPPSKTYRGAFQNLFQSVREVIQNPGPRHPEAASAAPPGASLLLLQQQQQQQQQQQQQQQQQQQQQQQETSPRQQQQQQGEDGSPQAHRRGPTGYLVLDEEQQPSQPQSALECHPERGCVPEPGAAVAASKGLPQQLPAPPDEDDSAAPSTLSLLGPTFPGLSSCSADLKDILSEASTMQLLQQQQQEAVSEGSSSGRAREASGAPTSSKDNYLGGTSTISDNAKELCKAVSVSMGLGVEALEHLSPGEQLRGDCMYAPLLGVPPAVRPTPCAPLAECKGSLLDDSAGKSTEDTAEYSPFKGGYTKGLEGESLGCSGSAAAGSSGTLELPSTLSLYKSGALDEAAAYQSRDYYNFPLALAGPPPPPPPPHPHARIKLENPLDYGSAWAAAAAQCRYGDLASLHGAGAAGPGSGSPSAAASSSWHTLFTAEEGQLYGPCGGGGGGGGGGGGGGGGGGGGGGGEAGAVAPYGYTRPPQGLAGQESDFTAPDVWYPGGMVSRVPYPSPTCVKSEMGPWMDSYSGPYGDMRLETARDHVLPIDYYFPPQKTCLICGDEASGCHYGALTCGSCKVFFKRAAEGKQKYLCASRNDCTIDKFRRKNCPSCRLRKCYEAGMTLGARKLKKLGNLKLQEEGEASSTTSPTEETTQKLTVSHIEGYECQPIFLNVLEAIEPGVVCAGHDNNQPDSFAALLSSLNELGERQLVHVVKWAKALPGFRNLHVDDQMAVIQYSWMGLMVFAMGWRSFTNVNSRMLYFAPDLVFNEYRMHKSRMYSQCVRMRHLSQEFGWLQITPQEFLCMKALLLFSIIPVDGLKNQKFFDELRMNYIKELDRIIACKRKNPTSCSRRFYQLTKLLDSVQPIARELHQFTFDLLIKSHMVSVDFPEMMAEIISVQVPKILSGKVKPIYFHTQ
Procedure, shortened: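 Proliferation of 22Rv1 prostate cancer cells tracked by electrical impedance, endpoint taken at 80 hours after dosing. Eight-point 1:4 dilutions from 100 uM maximum final, duplicate; testosterone and MG132 as positive controls, assay media as negative.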

AR (gene 367) [4] = biological target: AR (gene 367) (UniProt P10275); experiment: ACEA_AR_antagonist_80hr: ACEA Biosciences xCELLigence Real-Time Cell Analysis on Androgen Receptor Antagonism for Proliferation (AID 2283787);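 further: 22Rv1 human prostate cancer cells with growth followed by electrical impedance; hits lower the impedance growth signal relative to DMSO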
Procedure, shortened: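 22Rv1 cells in assay medium, growth tracked by electrical impedance; compounds eight-point 1:4 dilutions from 100 uM final, duplicate plates. Endpoint at 80 h; loss of signal versus DMSO.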

[5] = test system: turtle Estrogen Receptor (ESR1), gene 101933533; experiment: ATG_trERa_XSP1: Attagene TRANS-FACTORIAL Multi-Species (XSP1) HepG2 Assay for turtle Estrogen Receptor (ESR1) (AID 2283781)
Procedure, shortened: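 Turtle ERa as a GAL4 chimera in transiently transfected HepG2 cells; reporter mRNA quantified 24 h after dosing by RT-PCR and capillary electrophoresis. 3 nM 6-alpha-fluorotestosterone present; gain of signal versus DMSO.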

[6] = biological target: Estrogen receptor beta (Homo sapiens) (UniProt Q92731); experiment: ATG_hERb_XSP1: Attagene TRANS-FACTORIAL Multi-Species (XSP1) HepG2 Assay for human Estrogen Receptor (ESR2) (AID 2283788)
Sequence of Estrogen receptor beta (Homo sapiens) (Q92731 whole entry, looked up, the tested form may be a part): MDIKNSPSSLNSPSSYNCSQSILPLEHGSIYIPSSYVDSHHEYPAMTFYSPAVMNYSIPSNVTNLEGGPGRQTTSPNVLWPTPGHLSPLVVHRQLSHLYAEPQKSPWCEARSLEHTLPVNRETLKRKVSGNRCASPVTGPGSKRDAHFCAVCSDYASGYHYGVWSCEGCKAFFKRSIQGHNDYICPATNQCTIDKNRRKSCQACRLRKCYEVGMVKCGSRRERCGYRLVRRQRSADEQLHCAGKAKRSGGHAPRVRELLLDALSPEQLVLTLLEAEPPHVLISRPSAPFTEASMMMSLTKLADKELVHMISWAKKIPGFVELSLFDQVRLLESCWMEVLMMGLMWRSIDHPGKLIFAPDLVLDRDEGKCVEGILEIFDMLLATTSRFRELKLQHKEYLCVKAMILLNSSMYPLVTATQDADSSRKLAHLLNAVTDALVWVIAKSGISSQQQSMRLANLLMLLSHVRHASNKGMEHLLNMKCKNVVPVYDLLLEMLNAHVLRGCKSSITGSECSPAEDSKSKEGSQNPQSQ
Procedure, shortened: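 HepG2 cells transiently transfected with GAL4-UAS multiplexed reporter units, 3 nM 6-alpha-fluorotestosterone present; 24 h exposure. Reporter mRNA measured by RT-PCR, fluorescent labelling and capillary electrophoresis; gain of signal fitted against DMSO.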

[7] = ATG_M_06_XSP1: Attagene TRANS-FACTORIAL Multi-Species (XSP1) HepG2 Assay for M06 Transcription Factor (Internal Marker) (AID 2283790)
Procedure, shortened: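 Transfected HepG2 multi-reporter system treated 24 h in the presence of 3 nM 6-alpha-fluorotestosterone. The M06 internal marker transcript was quantified by RT-PCR with capillary electrophoresis as a background control, and gain of signal was scored versus DMSO.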

[8] = ATG_M_61_XSP1: Attagene TRANS-FACTORIAL Multi-Species (XSP1) HepG2 Assay for M61 Transcription Factor (Internal Marker) (AID 2283797)
Procedure, shortened: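 HepG2 cells transiently transfected with multiplexed GAL4-driven reporter units, dosed 24 h with 3 nM 6-alpha-fluorotestosterone present. Reporter mRNA quantified by RT-PCR, 6-FAM labelling, HpaI digestion and capillary electrophoresis; internal-marker background control, gain of signal versus DMSO.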

[9] = test system: turtle Androgen Receptor (AR), gene 101947425; experiment: ATG_trAR_XSP1: Attagene TRANS-FACTORIAL Multi-Species (XSP1) HepG2 Assay for turtle Androgen Receptor (AR) (AID 2283786)
Method: ATG_XSP1_multi-species_TRANS is a cell-based, multiplexed assay created by modifying the existing Attagene TRANS-FACTORIAL system to include a panel of nuclear receptors from some or all the following species: human (Homo sapiens), mouse (Mus musculus), frog (Xenopus laevis), zebrafish (Danio rerio), chicken (Gallus gallus), and turtle (Chrysemys picta). The ECOTOX-FACTORIAL format uses HepG2, a human liver cell line, with measurements taken at 24 hours after chemical dosing in a 24-well plate. Xsp1 included 3 nM 6-alpha-fluorotestosterone to partially stimulate the androgen receptor.ATG_trAR_XSP1 is one of 29 assay components measured or calculated from the ATG_XSP1_multi-species_TRANS assay. It is designed to make measurements of mRNA induction, a form of inducible reporter, as detected with fluorescence intensity signals by Reverse transcription polymerase chain reaction (RT-PCR) and Capillary electrophoresis technology.The assay endpoint ATG_trAR_XSP1 was analyzed in the positive analysis fitting direction relative to DMSO as the negative control and baseline of activity. […] Furthermore, this assay endpoint can be referred to as a primary readout, because this assay has produced multiple assay endpoints where this one serves a reporter gene function. […]

For `CCOP(=O)(OCC)Oc1cc(C)nc(C(C)C)n1`, the outcome [1] was “inactive”.
For `CCCCSP(=O)(SCCCC)SCCCC`, the AC50 [1] was 71.4 µM (active).
In the case of `COP(=O)(OC)C(O)C(Cl)(Cl)Cl` (centres undefined), the AC50 [1] is reported as 76.5 µM (active).
For `CC(=NC#N)N(C)Cc1ccc(Cl)nc1`, the outcome [1] was “inactive”.
With `CN(C)NC(=O)CCC(=O)O` the outcome [1] was “inactive”.
For `O=C(O)c1cc(Oc2ccc(C(F)(F)F)cc2Cl)ccc1[N+](=O)[O-]`, the outcome [1] was “inactive”.
For `O=c1ccc(=O)[nH][nH]1`, the outcome [1] was “inactive”.
For `Cc1cc(C2CC2)nc(Nc2ccccc2)n1`, the AC50 [1] was 77.3 µM (active).
In the case of `CCOP(=S)(OCC)OC(Cl)C(Cl)(Cl)Cl` (centres undefined), the AC50 [1] is reported as 76.4 µM (active).
In the case of `COc1cccc(C(=O)NN(C(=O)c2cc(C)cc(C)c2)C(C)(C)C)c1C`, the outcome [1] is reported as “inactive”.
With `CON=C(C(=O)OC)c1ccccc1CON=C(C)c1cccc(C(F)(F)F)c1` the AC50 [1] was 90.5 µM (active) and the outcome [2] was “inactive”.
For `CNC(=O)ON=C(C)SC`, the outcome [1] was “inactive”.
In the case of `CCOP(=S)(OCC)Oc1ccc([N+](=O)[O-])cc1`, the outcome [1] is reported as “inactive”.
For `S=C1NCCN1`, the outcome [1] was “inactive”.
In the case of `CC[C@H](C)[C@H]1O[C@]2(C=C[C@@H]1C)C[C@@H]1C[C@@H](C/C=C(\C)[C@@H](O[C@H]3C[C@H](OC)[C@@H](O[C@H]4C[C@H](OC)[C@@H](NC)[C@H](C)O4)[C@H](C)O3)[C@@H](C)/C=C/C=C3\CO[C@@H]4[C@H](O)C(C)=C[C@@H](C(=O)O1)[C@]34O)O2`, the AC50 [1] is reported as 1.82 µM (active).
In the case of `CCCSP(=O)(OCC)Oc1ccc(Br)cc1Cl` (centres undefined), the AC50 [1] is reported as 38.6 µM (active).
In the case of `CCC(CC)Nc1c([N+](=O)[O-])cc(C)c(C)c1[N+](=O)[O-]`, the AC50 [1] is reported as 76.8 µM (active).
With `COP(=O)(NC(C)=O)SC` (centres undefined) the outcome [1] was “inactive”.
In the case of `CCOP(=S)(Oc1cnc(C(C)(C)C)nc1)OC(C)C` (centres undefined), the AC50 [1] is reported as 81.4 µM (active).
In the case of `CNC(=O)ON=C(SC)C(=O)N(C)C`, the AC50 [1] is reported as 65.5 µM (active), the outcome (AR (gene 367) [3]) is reported as “inactive” and the outcome (AR (gene 367) [4]) is reported as “inactive”.
In the case of `CC1=NNC(=O)N(/N=C/c2cccnc2)C1`, the outcome [1] is reported as “inactive” and the outcome [2] is reported as “inactive”.
In the case of `CN(C)C(=O)Nc1cccc(C(F)(F)F)c1`, the outcome [1] is reported as “inactive” and the outcome [2] is reported as “inactive”.
In the case of `CCc1cccc(C)c1N(C(=O)CCl)C(C)COC` (centres undefined), the AC50 [5] is reported as 17.4 µM (active), the outcome [1] is reported as “inactive” and the AC50 [6] is reported as 4.14 µM (active). The outcome [7] was “inactive” and the outcome [8] was “inactive”.
For `COP(=O)(OC)OC(Br)C(Cl)(Cl)Br` (centres undefined), the AC50 [1] was 30.7 µM (active), the outcome (AR (gene 367) [3]) was “inactive” and the AC50 (AR (gene 367) [4]) was 69.5 µM (active).
In the case of `CNC(=O)Oc1cccc2c1OC(C)(C)O2`, the outcome [1] is reported as “inactive”.
In the case of `Nc1nc(N)nc(NC2CC2)n1`, the outcome [1] is reported as “inactive”.
For `C=C(C)[C@H]1Cc2c(ccc3c2O[C@@H]2COc4cc(OC)c(OC)cc4[C@@H]2C3=O)O1`, the outcome [1] was “inactive”, the outcome (AR (gene 367) [3]) was “inactive” and the AC50 [2] was 0.515 µM (active). For the same compound, the AC50 (AR (gene 367) [4]) was 1.54 µM (active).
For `COP(=O)(OC)SCn1c(=O)oc2cc(Cl)cnc21`, the AC50 [1] was 76.2 µM (active), the outcome (AR (gene 367) [3]) was “inactive” and the AC50 (AR (gene 367) [4]) was 21.7 µM (active).
For `CCOP(=S)(OCC)Oc1ccc2c(C)c(Cl)c(=O)oc2c1`, the outcome [5] was “inactive”, the outcome [6] was “inactive” and the outcome [7] was “inactive”. The outcome [8] was “inactive”.
In the case of `CCOC(=O)CC(SP(=O)(OC)OC)C(=O)OCC` (centres undefined), the outcome [1] is reported as “inactive”.
For `C#CC(C)(C)NC(=O)c1cc(Cl)cc(Cl)c1`, the AC50 [5] was 64.3 µM (active), the outcome [9] was “inactive” and the outcome [7] was “inactive”. For the same compound, the outcome [8] was “inactive”.
In the case of `CSc1nnc(C(C)(C)C)c(=O)n1N`, the outcome [1] is reported as “inactive” and the outcome [2] is reported as “inactive”.
For `CSc1nc(NC(C)C)nc(NC(C)C)n1`, the outcome [1] was “inactive” and the outcome [2] was “inactive”.
In the case of `CC(C1CC1)C(O)(Cn1cncn1)c1ccc(Cl)cc1` (centres undefined), the outcome [1] is reported as “inactive” and the outcome [2] is reported as “inactive”.
With `CCCOc1nn(C(=O)NS(=O)(=O)c2ccccc2C(=O)OC)c(=O)n1C` the outcome (AR (gene 367) [3]) was “inactive” and the outcome (AR (gene 367) [4]) was “inactive”.
With `CCC(=O)Nc1ccc(Cl)c(Cl)c1` the AC50 (AR (gene 367) [4]) was 20 µM (active).
For `CNc1cnn(-c2cccc(C(F)(F)F)c2)c(=O)c1Cl`, the outcome [2] was “inactive”.
In the case of `CCc1cccc(CC)c1N(COC)C(=O)CCl`, the outcome [1] is reported as “inactive” and the AC50 (AR (gene 367) [4]) is reported as 63.9 µM (active).
In the case of `CC(C)=CC1C(C(=O)OCN2C(=O)C3=C(CCCC3)C2=O)C1(C)C` (centres undefined), the outcome (AR (gene 367) [3]) is reported as “inactive” and the AC50 (AR (gene 367) [4]) is reported as 69.8 µM (active).
In the case of `FC(F)C(F)(F)OCC(Cn1cncn1)c1ccc(Cl)cc1Cl` (centres undefined), the AC50 [1] is reported as 75.7 µM (active) and the outcome [2] is reported as “inactive”.
In the case of `Cc1ccn2nc(S(=O)(=O)Nc3c(F)cccc3F)nc2n1`, the outcome [2] is reported as “inactive”.
In the case of `CCCCOC(=O)c1ccccc1C(=O)O`, the outcome [1] is reported as “inactive” and the outcome (AR (gene 367) [4]) is reported as “inactive”.
With `CCOC(=O)COc1cc(-c2nn(C)c(OC(F)F)c2Cl)c(F)cc1Cl` the outcome [1] was “inactive” and the AC50 (AR (gene 367) [4]) was 28.1 µM (active).
With `CCOP(=S)(OCC)SCCSCC` the outcome [2] was “inactive”.
In the case of `CCC(=NOC/C=C/Cl)C1=C(O)CC(C2CCOCC2)CC1=O` (centres undefined), the outcome [1] is reported as “inactive” and the outcome [2] is reported as “inactive”.
With `CSC1=N[C@@](C)(c2ccccc2)C(=O)N1Nc1ccccc1` the AC50 [2] was 30.1 µM (active).
For `CN(C)[C@@H]1C(=O)C(C(N)=O)=C(O)[C@@]2(O)C(=O)C3=C(O)c4c(O)cccc4[C@@](C)(O)[C@H]3[C@H](O)[C@@H]12`, the AC50 [2] was 50 µM (active).
